In PubChem BioAssay (NCATS):
Results filed as inconclusive are left out. The source made the active and inactive calls. Unless noted, calls come from the whole dose curve; as a rule, active = well fitted curve in the direction sought with a large enough effect; inconclusive = small, poorly fitted or top-dose-only effect, or another doubt; inactive = no such curve, though single readings can be large; an effect the other way counts as inactive or inconclusive.

Tests used:
[1] = High Content Imaging Cell-Based qHTS for Inhibitors of the mTORC1 Signaling Pathway in MEF (Tsc2-/-, p53-/-) Cells (AID 2666); conditions: at 38.3 µM (top of the series);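 note: percent of cells scored positive for phospho-rpS6 Ser235/236 immunostaining by imaging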
Method in brief: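 Inhibition of rpS6 phosphorylation is measured by immunofluorescence imaging in empty-vector Tsc2-/-, p53-/- mouse embryonic fibroblasts after 24 hrs compound exposure at 37 degree Celsius. Results are reported as % positive cells per well.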

[2] = target: Ubiquitin carboxyl-terminal hydrolase 2 (Homo sapiens) (UniProt O75604); assay: qHTS Validation Assay for Inhibitors of Ubiquitin-specific Protease USP2a Using CHOP2 as the Reporter (AID 463106); conditions: USP2a cleavage of CHOP2 reporter, enzymatic; series mostly up to 38.3 µM
Chain of Ubiquitin carboxyl-terminal hydrolase 2 (Homo sapiens) (O75604 whole entry, looked up): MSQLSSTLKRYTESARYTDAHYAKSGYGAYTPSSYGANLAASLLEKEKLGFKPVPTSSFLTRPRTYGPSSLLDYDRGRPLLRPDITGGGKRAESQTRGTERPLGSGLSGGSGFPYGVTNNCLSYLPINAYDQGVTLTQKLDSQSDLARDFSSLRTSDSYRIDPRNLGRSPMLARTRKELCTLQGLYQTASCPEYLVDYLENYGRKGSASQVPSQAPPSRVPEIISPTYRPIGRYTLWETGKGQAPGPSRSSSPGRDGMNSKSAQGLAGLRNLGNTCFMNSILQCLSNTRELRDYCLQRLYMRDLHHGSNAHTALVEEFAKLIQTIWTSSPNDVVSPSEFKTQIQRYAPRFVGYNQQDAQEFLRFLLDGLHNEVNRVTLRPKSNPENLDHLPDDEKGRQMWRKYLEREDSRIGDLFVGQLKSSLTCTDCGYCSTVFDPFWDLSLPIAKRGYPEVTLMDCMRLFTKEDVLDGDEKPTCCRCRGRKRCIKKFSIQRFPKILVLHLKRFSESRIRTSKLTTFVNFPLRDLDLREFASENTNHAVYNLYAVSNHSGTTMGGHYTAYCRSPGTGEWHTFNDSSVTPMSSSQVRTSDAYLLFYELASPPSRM
Method in brief: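 Inhibition is expressed relative to NEM as the full-inhibition control, with concentration-response curves classed by fit quality, magnitude and activity. Enzyme (USP2 core, 10nM) meets 25nM Ub-CHOP2 after compound preincubation; readings are taken at 60min.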

[3] = target: DNA polymerase III PolC-type (Bacillus subtilis (strain 168)) (UniProt P13267); assay: qHTS Validation Assay for the Inhibitors of DNA Replication in Gram-Positive Bacteria (AID 485295); conditions: Gram-positive bacterial DNA replication assay; series mostly up to 57.1 µM;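 note: reconstituted holoenzyme with PolC plus beta clamp SSB and primase; PicoGreen fluorescence of double-stranded DNA made on primed circular M13 template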
Method in brief: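 First, compound is mixed with the reconstituted replication complex and held at room temperature. Next, circular single-stranded M13Gori with nucleotides starts synthesis. Finally, PicoGreen in EDTA halts the reaction and stains double-stranded product for fluorescence reading.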

[4] = target: Tumor susceptibility gene 101 protein (Homo sapiens) (UniProt Q99816); assay: qHTS Validation Assay for Iinhibitors of HIV-1 Budding by Blocking the Interaction of PTAP/TSG101 (AID 485342; calls by dose curve); conditions: TSG101-PTAP binding, fluorescence polarization, 4-point titration; series mostly up to 115 µM
Chain of Tumor susceptibility gene 101 protein (Homo sapiens) (Q99816 whole entry, looked up, the tested form may be a part): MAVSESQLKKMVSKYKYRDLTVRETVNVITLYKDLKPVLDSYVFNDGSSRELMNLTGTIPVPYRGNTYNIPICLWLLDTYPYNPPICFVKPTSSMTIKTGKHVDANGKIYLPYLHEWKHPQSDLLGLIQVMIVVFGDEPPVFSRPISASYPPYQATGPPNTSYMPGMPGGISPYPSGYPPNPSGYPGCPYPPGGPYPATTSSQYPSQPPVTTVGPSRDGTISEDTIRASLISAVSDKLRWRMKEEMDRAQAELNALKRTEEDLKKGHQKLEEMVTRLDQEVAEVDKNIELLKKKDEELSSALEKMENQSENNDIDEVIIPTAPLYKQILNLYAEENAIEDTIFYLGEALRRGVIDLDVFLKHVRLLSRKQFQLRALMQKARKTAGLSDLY
Method in brief: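 Binding of a FITC-tagged PTAP-motif peptide (50 nM) to the Tsg101 binding domain (10 uM) is monitored by fluorescence polarization. Compounds are pin-delivered before peptide addition, and incubation runs 20 min at room temperature.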

[5] = qHTS Validation Assay to Find Inhibitors of Chronic Active B-Cell Receptor Signaling (AID 485345; active = well fitted curve in the direction sought with a large enough effect in the main read-out, with a control signal flat, not every such curve was filed as active); conditions: ABC-DLBCL cells, chronic BCR signaling reporter, CBG luciferase; series mostly up to 46.1 µM
Method in brief: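 TMD8 ABC-DLBCL cells with dox-inducible green luciferase–IκBα fusion and red native luciferase; compounds 46 uM–3 nM, 4 h at 37C with doxycycline in 0.5% FBS IMDM. Green/red ratio normalized to basal and 10 uM MG-132.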

[6] = target: Beta-2 adrenergic receptor (Homo sapiens) (UniProt P07550); assay: qHTS validation assay of beta-arrestin-biased ligands of beta2-adrenergic receptor (AID 485366); conditions: cell-based beta-arrestin recruitment to ADRB2, qHTS; series mostly up to 46.1 µM
Chain of Beta-2 adrenergic receptor (Homo sapiens) (P07550 whole entry, looked up): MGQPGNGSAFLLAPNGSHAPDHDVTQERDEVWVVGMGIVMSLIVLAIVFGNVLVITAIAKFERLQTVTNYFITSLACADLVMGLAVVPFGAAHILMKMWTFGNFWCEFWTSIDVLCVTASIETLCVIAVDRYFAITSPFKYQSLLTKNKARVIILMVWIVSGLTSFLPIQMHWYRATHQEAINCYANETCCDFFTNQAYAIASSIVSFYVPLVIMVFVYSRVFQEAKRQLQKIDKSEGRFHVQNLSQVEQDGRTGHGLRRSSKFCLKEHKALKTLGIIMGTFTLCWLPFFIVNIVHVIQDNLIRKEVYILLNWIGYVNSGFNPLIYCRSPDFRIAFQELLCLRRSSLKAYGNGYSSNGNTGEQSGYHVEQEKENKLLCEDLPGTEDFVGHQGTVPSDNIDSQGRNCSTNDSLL
Method in brief: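 Screening used a titration range of up to 46 microM in a beta-arrestin recruitment Tango luciferase assay. Cells in 1% FBS medium were treated 18 hr at 37 degrees C, and luminescence was normalized to %Activity.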

[7] = target: Thioredoxin reductase 1, cytoplasmic (Rattus norvegicus) (UniProt O89049); assay: qHTS Assay for Substrates of Mammalian Selenoprotein Thioredoxin Reductase 1 (TrxR1) (AID 488772); conditions: purified TrxR1, NADPH consumption substrate assay; series mostly up to 57.1 µM;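 note: a drop in NADPH fluorescence below the no-compound background marks a TrxR1 substrate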
Chain of Thioredoxin reductase 1, cytoplasmic (Rattus norvegicus) (O89049 whole entry, looked up): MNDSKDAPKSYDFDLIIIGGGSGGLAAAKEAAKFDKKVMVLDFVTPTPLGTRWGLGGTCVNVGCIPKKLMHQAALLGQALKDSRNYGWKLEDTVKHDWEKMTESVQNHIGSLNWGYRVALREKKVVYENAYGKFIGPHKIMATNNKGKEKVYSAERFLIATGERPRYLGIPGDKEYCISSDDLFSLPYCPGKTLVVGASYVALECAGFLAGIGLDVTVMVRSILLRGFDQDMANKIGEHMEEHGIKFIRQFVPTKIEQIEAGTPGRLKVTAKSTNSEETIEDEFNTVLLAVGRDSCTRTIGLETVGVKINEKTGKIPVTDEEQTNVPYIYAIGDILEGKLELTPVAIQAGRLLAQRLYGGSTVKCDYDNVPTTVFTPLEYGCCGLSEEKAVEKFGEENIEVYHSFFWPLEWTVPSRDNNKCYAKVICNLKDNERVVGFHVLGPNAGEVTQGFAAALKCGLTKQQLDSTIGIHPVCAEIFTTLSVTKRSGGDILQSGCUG
Method in brief: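 In this dual-purpose format, potential substrates are identified from the first fluorescence read after selenite addition, not from the 8-minute delta. Rat enzyme is preincubated with NADPH and then with compound at ~22 deg C.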

[8] = target: Flap endonuclease 1 (Homo sapiens) (UniProt P39748); assay: qHTS Validation Assay for the Inhibitors of Human Flap endonuclease 1 (FEN1) (AID 488816); conditions: FEN1 nuclease activity, fluorogenic DNA substrate; series mostly up to 57.1 µM
Chain of Flap endonuclease 1 (Homo sapiens) (P39748 whole entry, looked up): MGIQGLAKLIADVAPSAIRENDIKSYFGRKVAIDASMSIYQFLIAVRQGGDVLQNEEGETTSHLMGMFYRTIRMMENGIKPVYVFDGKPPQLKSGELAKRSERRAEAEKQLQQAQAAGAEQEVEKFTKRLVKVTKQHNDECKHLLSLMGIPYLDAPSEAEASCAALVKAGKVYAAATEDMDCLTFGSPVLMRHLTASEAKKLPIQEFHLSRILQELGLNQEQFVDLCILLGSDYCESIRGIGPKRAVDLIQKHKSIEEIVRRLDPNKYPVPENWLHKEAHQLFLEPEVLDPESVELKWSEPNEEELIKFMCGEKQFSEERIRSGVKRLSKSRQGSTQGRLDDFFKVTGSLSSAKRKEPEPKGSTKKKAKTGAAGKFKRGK
Method in brief: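 Steps: add FEN1 (10 nM reagent) or buffer only; pin compounds; hold 15 min at room temperature; start with substrate, 50 nM final; read at 0 and 15 min; correct, normalize and fit a four-parameter Hill curve.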

[9] = target: Methanococcus maripaludis chaperonin (MmCpn) (UniProt Q6LX38); assay: High-Throughput Screening for Modulators of Cytosolic Chaperonin Activity: MmCpn Primary Screen (AID 488978); conditions: Purified MmCpn ATPase activity, ADP HTRF detection, 10 min; series mostly up to 76.9 µM;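 note: 50 nM MmCpn enzyme hydrolysing 30 µM ATP at 37 °C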
Chain of Methanococcus maripaludis chaperonin (MmCpn) (Q6LX38 1-543): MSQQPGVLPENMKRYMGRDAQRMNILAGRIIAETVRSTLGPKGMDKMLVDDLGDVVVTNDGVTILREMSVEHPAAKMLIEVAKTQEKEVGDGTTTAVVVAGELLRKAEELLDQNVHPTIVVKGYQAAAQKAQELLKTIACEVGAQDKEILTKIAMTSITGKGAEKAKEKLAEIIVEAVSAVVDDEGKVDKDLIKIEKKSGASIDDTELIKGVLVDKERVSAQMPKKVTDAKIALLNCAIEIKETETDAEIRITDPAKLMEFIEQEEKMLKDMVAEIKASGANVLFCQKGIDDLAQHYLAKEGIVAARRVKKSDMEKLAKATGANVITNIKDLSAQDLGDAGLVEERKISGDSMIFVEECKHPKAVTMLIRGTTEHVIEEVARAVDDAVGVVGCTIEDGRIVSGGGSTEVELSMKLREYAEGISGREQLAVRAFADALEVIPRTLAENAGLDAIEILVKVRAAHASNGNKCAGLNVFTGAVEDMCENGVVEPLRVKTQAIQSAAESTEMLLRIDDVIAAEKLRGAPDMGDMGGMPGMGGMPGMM
Method in brief: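 Steps: chaperonin 50 nM final; add compound, 5 min RT; start with ATP, 30 uM final; hold 10 min at 37C; add ADP Transcreener HTRF reagent, 5 min; read ex 320, em 590 and 665 nm.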

[10] = target: D(1A) dopamine receptor (Homo sapiens) (UniProt P21728); assay: HTS Assay for Allosteric Agonists of the Human D1 Dopamine Receptor: Primary Screen for Agonists (AID 488981); conditions: Inducible HEK293 T-REx D1 cells, calcium-flux fluorescence, 180 s kinetic; series mostly up to 41.8 µM
Chain of D(1A) dopamine receptor (Homo sapiens) (P21728 whole entry, looked up): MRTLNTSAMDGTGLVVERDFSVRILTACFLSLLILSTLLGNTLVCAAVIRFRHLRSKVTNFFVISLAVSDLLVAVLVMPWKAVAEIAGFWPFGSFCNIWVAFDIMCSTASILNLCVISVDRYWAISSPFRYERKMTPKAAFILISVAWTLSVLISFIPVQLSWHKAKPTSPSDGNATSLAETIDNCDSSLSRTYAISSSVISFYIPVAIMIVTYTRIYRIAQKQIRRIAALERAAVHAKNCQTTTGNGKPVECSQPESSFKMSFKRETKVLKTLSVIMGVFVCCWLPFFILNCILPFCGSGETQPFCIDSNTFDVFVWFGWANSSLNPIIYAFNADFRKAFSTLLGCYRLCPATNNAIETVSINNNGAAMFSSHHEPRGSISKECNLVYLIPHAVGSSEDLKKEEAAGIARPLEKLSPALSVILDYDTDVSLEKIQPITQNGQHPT
Method in brief: (§1)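 Tetracycline-induced HEK293 T-REx cells force-coupled to calcium signalling were incubated overnight at 30 C and dye-loaded at room temperature. Calcium flux over 180 s after compound addition flagged agonists; a further 180 s read after EC20 dopamine flagged potentiators.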

[11] = target: D(1A) dopamine receptor (Homo sapiens) (UniProt P21728); assay: HTS Assay for Allosteric Agonists of the Human D1 Dopamine Receptor: Primary Screen for Potentiators (AID 488982); conditions: HEK293 T-REx D1 inducible cells, calcium flux, kinetic fluorescence; series mostly up to 8.37 µM
Method in brief: as §1

[12] = target: D(1A) dopamine receptor (Homo sapiens) (UniProt P21728); assay: HTS Assay for Allosteric Agonists of the Human D1 Dopamine Receptor: Primary Screen for Antagonists (AID 488983); conditions: D1 receptor cell assay, antagonist mode, qHTS titration; series mostly up to 41.8 µM;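 note: calcium flux response to an EC80 dopamine challenge measured with no-wash dye; nearly all actives have a fitted effect of over 65% in size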
Method in brief: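 In this primary screen, compounds are applied to calcium-dye-loaded HEK293 T-REx cells with force-coupled D1 expression induced overnight at 30 C. An EC80 of dopamine follows the 180 s compound phase, and calcium is monitored for a further 180 s.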

[13] = Quantitative high throughput screen for delayed death inhibitors of the malarial parasite plastid, 96 hour incubation (AID 488745); conditions: Plasmodium falciparum growth; series mostly up to 28.7 µM; note: nearly all actives have a fitted effect of over 70% in size
Method in brief: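 Two-generation (96 h) exposure of luciferase-reporter P. falciparum in erythrocytes, 2% hematocrit, 0.1% parasitemia final, 37 C, 5% CO2, RPMI 1640 with 0.5% Albumax. Growth inhibition scored by reduced luminescence.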

[14] = target: Tyrosyl-DNA phosphodiesterase 1 (Homo sapiens) (UniProt Q9NUW8); assay: Confirmation Assay for Inhibitors of Tyrosyl-DNA Phosphodiesterase (TDP1) (AID 489007); conditions: recombinant human TDP1 enzymatic activity, dose-response; note: potency is the fitted concentration of half-maximal effect; nearly all actives have a fitted effect of over 40% in size
Chain of Tyrosyl-DNA phosphodiesterase 1 (Homo sapiens) (Q9NUW8 whole entry, looked up): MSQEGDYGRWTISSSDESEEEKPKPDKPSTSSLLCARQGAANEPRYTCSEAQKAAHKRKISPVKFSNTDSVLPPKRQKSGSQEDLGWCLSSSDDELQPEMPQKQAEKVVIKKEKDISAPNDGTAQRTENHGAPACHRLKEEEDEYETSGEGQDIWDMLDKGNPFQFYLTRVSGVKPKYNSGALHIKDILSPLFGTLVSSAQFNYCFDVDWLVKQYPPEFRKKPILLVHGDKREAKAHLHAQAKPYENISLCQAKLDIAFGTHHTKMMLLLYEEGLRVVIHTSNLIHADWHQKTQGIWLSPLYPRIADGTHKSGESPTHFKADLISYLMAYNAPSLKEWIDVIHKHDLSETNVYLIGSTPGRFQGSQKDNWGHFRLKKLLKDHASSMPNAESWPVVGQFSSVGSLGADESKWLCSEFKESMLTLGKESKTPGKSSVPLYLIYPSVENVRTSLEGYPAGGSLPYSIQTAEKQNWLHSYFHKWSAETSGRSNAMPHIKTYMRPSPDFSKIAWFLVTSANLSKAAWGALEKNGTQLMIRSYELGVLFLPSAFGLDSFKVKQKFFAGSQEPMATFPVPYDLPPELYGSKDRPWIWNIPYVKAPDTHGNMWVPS
Method in brief: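 Loss of AlphaScreen signal reports Tdp1 cleavage of a dual-labelled DNA substrate. Conditions: 1 nM E. coli-derived enzyme, 15 nM substrate, 15 min compound preincubation, 5 min reaction, 10 min bead incubation, all at room temperature.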

Measured: Potency

Oc1ccc(/C=C/c2cc(O)cc(O)c2)cc1
inactive: [1] | [2] | [3] | [4] | [5] | [6] | [7] | [8] | [9] | [10] | [11] | [12]

Cc1cc(C)c(NC(=O)C[C@H](CC(=O)O)c2cccc3ccccc23)c(C(=O)N2CCC3(CCCC3)CC2)c1
inactive: [13]

O=C(NCCNCC(O)COc1ccc(O)cc1)N1CCOCC1 (stereo unspecified)
inactive: [13]

Cn1nnnc1SCC1=C(C(=O)O)N2C(=O)[C@@H](NC(=O)[C@H](O)c3ccccc3)[C@H]2SC1
active: [14] 3.98 µM

C=Cc1ccc(S(=O)(=O)O)cc1
active: [14] 12.6 µM
